# Compounds with a hit are over-represented: about 0.84% of the library has one in this group of screens.
# SRC3 inh: SRC3 coactivator transcriptional activity inhibitors, primary screen, cell-based, luminescence; HEK293 GAL4-SRC3 luciferase reporter; inhibition, % at 3.6 µM; 360,000 tested, 0.17% active; AID 588352, 2011;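 active = inhibition above a per-campaign cutoff, the mean of all compounds plus 3 SD, cut at about 60% in these data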;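 note: 0% = DMSO-treated cells and 100% = gossypol-treated cells at 36 µM; higher means less SRC3-driven luciferase light from the GAL4 reporter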
# NCOA2 inhibitor: inhibition of GAL4-SRC2 driven luciferase reporter, primary screen, SRC2 inhibitor project, cell-based, luminescence | Nuclear receptor coactivator 2 (Homo sapiens), Q15596 | HEK293 GAL4-SRC2 luciferase reporter | inhibition, % at 9 µM | 370,000 tested, 0.17% active;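 active = inhibition above the mean inhibition of all tested compounds plus 3 SD, set per campaign, cut at about 52% in these data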;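 note: 0% = DMSO treated cells and 100% = cells given Gossypol at 36 µM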
# COUP-TFII inh: NR2F2 transcriptional activity inhibitors, primary screen, cell-based, luciferase reporter, HEK293T, luminescence | COUP transcription factor 2 (Homo sapiens), P24468 | HEK293T NGFI-A luciferase reporter | inhibition, % at 8.6 µM | 370,000 tested, 0.7% active;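 active = inhibition above a per-plate cutoff, mean inhibition of test wells between control levels plus 3 SD, cut at about 38% in these data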;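 note: cells cotransfected with COUP-TFII expression vector driving the NGFI-A reporter; 0% = median of COUP-TF2 test wells and 100% = reporter-only cells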
# SRC1 inh: SRC1 coactivator transcriptional activity inhibitors, primary screen, cell-based, luminescence; Nuclear receptor coactivator 1 (Homo sapiens), Q15788; HEK293 GAL4-SRC1 luciferase reporter; inhibition, % at 3.6 µM; 360,000 tested, 0.12% active;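 active = inhibition above the campaign mean plus 3 SD, with each screening campaign given its own cutoff, cut at about 60% in these data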;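 note: 0% = DMSO treated cells and 100% = gossypol at 36 µM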
# LRH-1 inv ag: LRH-1 (NR5A2) inverse agonists, primary screen, cell-based, luminescence, HEK293T, StAR-luciferase reporter; Nuclear receptor subfamily 5 group A member 2 (Homo sapiens), O00482; LRH-1 transfected, 24 h; inhibition, % at 3.6 µM; 360,000 tested, 0.13% active;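 active = inhibition above the mean inhibition of all tested compounds plus 3 SD, cut at about 73% in these data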;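 note: 0% = DMSO wells and 100% = reporter-only cells lacking LRH-1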
# Gal4-VP16 ctr: Gal4-VP16 luciferase reporter inhibitors, counter-screen for COUP-TFII antagonist project, cell-based, luminescence, HEK293; shares compounds with COUP-TFII inh; inhibition, % at 8.5 µM; 2,500 tested, 25% active; in the data active = inhibition above about 13%
# NR2F2 inh conf: NR2F2 transcriptional activity inhibitors, confirmation, cell-based, luciferase reporter, HEK293, triplicate. AID 687008, 2013. 2,500 tested, 45% active. inhibition, % at 8.5 µM. HEK293 NGFI-A luciferase reporter, luminescence. shares compounds with COUP-TFII inh;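 active = mean inhibition over three repeats above a set limit taken from the earlier primary screen, cut at about 38% in these data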;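 note: 100% = cells given the luciferase reporter alone without the COUP-TF2 vector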
# * marks the source's active call; other numbers are inactive results; nt = not tested or not shown; ! = repeats disagree.
SMILES,SRC3 inh,NCOA2 inhibitor,COUP-TFII inh,SRC1 inh,LRH-1 inv ag,Gal4-VP16 ctr,NR2F2 inh conf
COC(=O)N1C[C@H](O)[C@H](O)C[C@@H]1c1ccccc1Br,nt,-35.5,-5.1,nt,nt,nt,nt
COc1cc(C(=O)N(C)CCOc2ccccc2)ccc1OCC(=O)Nc1cccc(C(F)(F)F)c1,14.0,28.4,56.7*,6.3,-13.8,8.4,21.7
CC(=O)c1ccc(N2CCN(S(=O)(=O)c3ccc4c(c3)CC(C)N4C(=O)C3CC3)CC2)cc1 (centres undefined),-8.5,15.2,5.7,2.0,6.8,nt,nt
Nc1cccc(-c2cc3ccccc3oc2=O)c1,21.2,46.1,57.0*,15.6,9.3,8.4,7.2
Cc1cc(C(=O)COC(=O)c2ccco2)c(C)n1Cc1ccco1,9.9,8.8,58.4*,16.7,-18.6,-39.5,33.6
COc1cc(C[C@@H]2C(=O)OC[C@H]2Cc2ccc(OC)c(OC)c2)ccc1O,20.1,16.6,69.5*,22.0,43.0,-0.3,56.6*
CCOc1ccc(S(=O)(=O)NCc2ccncc2)cc1NC(=O)c1ccccc1,28.5,28.8,59.0*,-10.1,21.3,-2.3,54.5*
C[C@@H]1ON(C)[C@H]2C[C@H]3c4[nH]c5cccc(Br)c5c4CCN3C(=O)[C@@H]12,nt,11.2,5.1,nt,nt,nt,nt
Nc1nonc1C(=O)NCCNCc1cc(Br)ccc1OCc1ccc(F)cc1,20.9,38.2,50.4*,8.2,24.8,3.5,7.8
CC(C)Cc1ccc(CN2CCCC(NC(=O)c3ccnn3C)C2)cc1 (centres undefined),11.8,23.2,45.7*,-1.2,5.5,-6.7,18.3
CN1OC[C@@H]2CN(C(=O)C3CCCCC3)[C@H](c3ccc(N4CCCCC4)cc3)C[C@@H]21,nt,18.1,0.5,nt,nt,nt,nt
COC(=O)c1cc2c(c3c4cc(OC)ccc4n(S(=O)(=O)c4ccccc4)c13)C(=O)N(Cc1ccc(C(F)(F)F)cc1)C2,nt,-5.4,-4.8,nt,nt,nt,nt
CCOc1cc(CNCc2ccncc2)cc(Br)c1OCc1ccc(F)cc1,18.1,7.2,39.5*,-1.2,24.9,3.7,7.7
CCCCCCCCN1C(=O)[C@@H](CC(=O)NCc2ccc(OC)c(OC)c2)C[C@@]2(C(=O)OC)C1=C[C@H](C1CCCC1)O[C@@H]2C,nt,14.9,3.9,nt,nt,nt,nt
Cc1nc2ccccn2c1C(=O)NNS(=O)(=O)c1ccc(C(C)(C)C)cc1,13.3,3.5,45.9*,13.5,22.0,2.9,33.5
COc1ccc(C(=O)Nc2ccc3c(c2)C(=O)c2ccccc2C3=O)cc1OC,-4.2,-33.6,-3.3,-5.5,-34.4,nt,nt
CCC(CO)Nc1cccc2c1S(=O)(=O)N(Cc1cn(Cc3ccc(C(F)(F)F)cc3)nn1)Cc1ccccc1O2 (centres undefined),nt,6.9,1.3,nt,nt,nt,nt
CCc1ccc(OCc2cccc(C(=O)N/N=C\c3cnn(C)c3C)c2)cc1,-67.4,-12.0,-50.7,-41.7,-20.1,nt,nt
COC(=O)c1ccc(S(=O)(=O)N2CCCN(Cc3ccccc3)CC2)n1C,7.3,15.2,-13.2,12.5,19.4,nt,nt
O=C(c1cc(COc2ccc3ncccc3c2)on1)N1CCCC1,1.3,-12.7,45.6*,-8.0,4.3,-40.2,23.9
C[C@@H]1OC(C2CCCCC2)N(C)[C@H]2C[C@H]3c4[nH]c5cccc(-c6ccccc6)c5c4CCN3C(=O)[C@@H]12 (some centres undefined),nt,-5.5,-14.9,nt,nt,nt,nt
CCOC(=O)CC1CCCCN1C(=O)c1cc(COc2cccc3cnccc23)on1 (centres undefined),31.4,31.8,70.9*,23.1,43.4,16.3*,77.7*
COc1ccccc1CNc1nc2cc(-c3ccc(OC)c(OC)c3)sc2c(=O)n1C,-23.0,12.2,40.7*,6.6,1.1,-12.6,8.1
COC(=O)C1=C(C)N(C)C(=NCC2CC2)NC1c1ccc(F)cc1 (centres undefined),nt,-13.8,-18.6,nt,nt,nt,nt
